Source: the supplement of paper PMC3334620
In all, about 33,000 sequences were measured (“E-score (-0.5 to 0.5)”: median about -0.011, highest 2% from about 0.28 on). Only a selection was taken, and the highest values are over-represented in it overall.

Target: T1, Gcr1 (UniProt P07261)
T1 sequence: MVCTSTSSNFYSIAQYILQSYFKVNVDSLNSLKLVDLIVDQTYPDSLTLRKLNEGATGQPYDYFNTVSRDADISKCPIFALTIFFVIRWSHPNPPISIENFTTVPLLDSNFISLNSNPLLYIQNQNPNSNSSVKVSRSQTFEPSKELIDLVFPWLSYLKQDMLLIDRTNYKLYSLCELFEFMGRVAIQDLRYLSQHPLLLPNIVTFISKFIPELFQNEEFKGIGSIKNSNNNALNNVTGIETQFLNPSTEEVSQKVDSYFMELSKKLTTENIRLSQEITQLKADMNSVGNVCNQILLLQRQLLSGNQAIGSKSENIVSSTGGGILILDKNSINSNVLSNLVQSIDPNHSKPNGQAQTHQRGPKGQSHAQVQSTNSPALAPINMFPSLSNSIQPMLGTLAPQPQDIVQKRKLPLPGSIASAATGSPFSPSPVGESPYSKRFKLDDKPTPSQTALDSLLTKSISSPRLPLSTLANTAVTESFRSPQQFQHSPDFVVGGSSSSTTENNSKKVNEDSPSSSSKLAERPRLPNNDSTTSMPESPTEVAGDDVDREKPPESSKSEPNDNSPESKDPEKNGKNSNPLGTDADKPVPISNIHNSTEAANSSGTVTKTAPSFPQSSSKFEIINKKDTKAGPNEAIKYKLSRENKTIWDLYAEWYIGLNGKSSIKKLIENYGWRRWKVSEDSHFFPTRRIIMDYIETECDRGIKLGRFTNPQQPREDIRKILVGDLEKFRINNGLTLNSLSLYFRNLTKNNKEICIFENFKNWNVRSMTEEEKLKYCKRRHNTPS
Experiment: PBM E-score (8-mer binding enrichment) (E-score (-0.5 to 0.5)); higher = stronger / more preferred TF binding
Conditions: protein concentration: 100 nM; construct: GST-full length
Experimental: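 Universal 'all 10-mer' protein binding microarrays (Agilent AMADID 015681) probed with GST-tagged S. cerevisiae TFs (full-length or DBD) made by in vitro transcription/translation (PURExpress), about 100-200 nM. Bound TF was detected with fluorescent anti-GST. Each ungapped 8-mer (which stands for itself and its reverse complement) is scored by the PBM enrichment score (E-score), a modified Wilcoxon-Mann-Whitney statistic from -0.5 to +0.5, computed with the Universal PBM Analysis Suite. Scale: above 0.35 generally sequence-specific binding.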

Sequence	PBM E-score
ACTTCATG	0.0318
GGCGGGAA	0.0372
GATCCCCA	0.28
CCGTCCCC	0.00017
AACAGGAA	0.334
CGCGTCTC	0.301
CCGTCCAC	0.016
CGCAGCCC	0.324
AGGAACCG	0.139
CGGGATAA	0.0532
CGGGTCTA	0.0247
AGGCAGAT	0.0845
GTATGTCA	0.136
ACCACTAC	0.129
ACTTTCAC	0.0906
GTAATGGA	0.0927
CGAGCCTC	-0.0914
AACAGGAG	-0.0445
ACTAGTCG	0.065
GCGGGCAA	-0.146
AAGGAACC	0.285
GAAGCTTA	0.136
CGGGAAGA	0.0397
AGTGGCTG	0.312
CGGCCCTA	-0.253

Sequence	PBM E-score
GAGCTGCC	0.187
AGTGAGAC	-0.352
CAGTGATA	0.0897
GCTTCCAA	0.443
CTCTCCAA	-0.0761
GCAGCAGC	0.307
GTCCAGAA	0.0699
ACGCGTCC	0.292
ACCGGAAT	0.185
GGCAGCTA	0.318
CCAACCAA	0.0612
CATTTGGA	0.172
TCGCCTAA	0.0844
GCTAGCCA	-0.232
GCCCGGCA	-0.0489
TTATGGAA	0.163
AAGTAGCT	0.208
ACAGCTTG	-0.199
ATAGTAGA	0.191
AGCAGCTC	0.16
AAGAAGAA	0.303
GTGTATAA	-0.0442
GCTGCCAA	0.31
GCCAGGTA	0.0834
AGCCACAA	0.15

Sequence	PBM E-score
ATATTTGA	0.0958
AGGCTACC	0.0739
CGATCGAC	-0.154
CGAAAGGC	0.0349
ACCGGAAC	0.203
CCGGTATC	0.288
AATAGCCG	-0.0191
GCTCGAGC	0.321
AGATGCTA	0.25
CGGGCGCC	0.421
CCGGGGAA	0.0357
AAAGCCAA	0.0021
CGCCAATA	0.144
ATTCCTAG	-0.0289
GCCAGCCA	-0.0514
ATTTGGAA	0.373
CGAACCAC	0.0103
ACGGCGCA	-0.265
CTTTCTAC	0.0892
ACACCAGC	-0.126
TACCTCTA	0.238
CCCACGAG	-0.0381
CAGGAACC	0.32
AAGTGGAT	0.136
ACCTCTAA	0.16

Sequence	PBM E-score
CTGGAAAC	0.196
AGACATTA	-0.0316
ATAGTGTG	0.106
AAGCGTCC	0.323
AGTCTACG	-0.0187
ATGGGGTA	-0.128
AGCAACCA	0.349
TGCTTCCA	0.146
GATTAAGC	0.0627
AGCGTCCG	0.165
CTTTGGAC	-0.147
TGAGGGAA	-0.101
CCCCGTTC	-0.082
ACTCTTCT	0.0323
AGGGGAAC	-0.00862
TCCAAAAA	0.253
CCCCCGGC	-0.0149
ATGAACAC	0.0906
CCGGTATA	0.191
AGGGATTG	0.0467
AAGAAAAA	0.164
CCTCGAGC	-0.102
GCCACTAA	0.366
GAAGAGCA	-0.0362
CTGCTGCC	-0.0289

Sequence	PBM E-score
ACTGCTAT	-0.225
GACGCTGA	0.301
AGGAGTCA	-0.0283
GAGAAAGA	-0.16
AGCTGGCA	0.0163
CCGGCGCG	-0.112
ACCATCCT	0.0586
GGTCTGGA	0.0233
AGAAGCAG	0.174
AGTCTGTA	-0.152
ACTCTAGG	-0.0525
GATGCCCA	0.378
GGCGCCAA	0.377
AATTCCAA	0.308
AATTCGAT	-0.0107
CCGCCCTA	-0.0561
ACAGACAT	-0.144
GACAGCTA	-0.113
CTGATCTC	-0.125
AACCCTGT	-0.0296
GCGCCCGC	0.315
GGTGGGAA	0.0991
AAGTGGCA	0.238
GAGGACGC	0.289
AGCTTCAA	0.0987

Sequence	PBM E-score
ACCAGATA	0.0838
GGGGGCGA	-0.0875
CCGCAACC	0.316
CGGCACCA	0.245
AAGATGCA	0.0396
CGGAACCC	0.348
ATATTTAA	0.111
ACCCCTGA	0.0403
CTTGGTTC	0.149
CCATTCCC	-0.0773
GAAGACGC	0.304
GTAAAGGA	0.149
ACTCTTCA	-0.15
AGACCGCT	-0.2
ATTTCGGG	0.0915
CCGCATCG	-0.0819
ACAGCACA	-0.109
AGAGCATG	-0.0857
AATAGCGC	0.0793
AAGCAGCT	0.33
ATAGAGGC	0.174
CCACTTCC	0.305
TCGGTGAA	-0.0389
AATGCCCG	-0.207
AAAAGCTA	-0.0743

Sequence	PBM E-score
AGCTGCCG	0.289
CCTACGGC	-0.146
CACTGGAG	-0.0119
GACCATCC	-0.0793
TAACCTGA	-0.2
CGATTCCG	-0.0838
ATAATGGC	-0.00297
CGAGCCAA	-0.00353
AGAGCTTC	0.267
CGGCTCAA	0.00705
CAGAACCG	0.106
GGTGGTCA	-0.132
CCGCTAGA	-0.00443
CCGCATCA	0.103
AGTGTCCA	0.057
TCACCCAA	-0.00294
GTACCTAC	-0.0043
GTCGGTTA	-0.058
AGGATCCA	0.263
AGCGCCCA	0.183
GAGTCCCA	0.313
CTGGAAGC	0.45
CGACGAAG	-0.219
GGAGCCCA	0.349
CGATTCCA	0.178

Sequence	PBM E-score
ACCTTCCC	-0.00014
GAGGAATC	0.345
CATTTGGC	-0.0265
ATGGAAGC	0.344
CCGGCTGC	0.314
ACTTTAAA	0.0642
GGCTGCCA	0.418
AGTTTTAT	0.112
ACTGCTAA	-0.0287
GCCGGCTA	-0.145
GGTAGCAC	0.0683
ACTACCAC	0.101
CCGCAGCG	0.0315
ACGGGGTA	0.129
GAGGAACA	-0.193
CCTGGTCG	-0.127
ATTTGTCC	-0.109
CTAGCATC	0.315
AGCTTCCG	0.433
ACGCAGAG	-0.141
CGTGCCCA	0.0649
GGTAAAAC	-0.056
CTGATGCC	-0.0173
CCCGCTTA	0.161
ACGTCCCC	-0.0668

Sequence	PBM E-score
CGCCGCAC	0.0199
ACGCATCG	-0.00937
AACGCCGC	0.123
GCCAGAAA	0.236
GGAAGGCA	0.0904
GCACCCCA	0.241
AGTTGCAA	-0.105
CAGCGCCA	0.0174
CCTGCCAC	0.0404
AAGGCGAA	-0.0278
CAGATTCC	0.388
ATGGATGG	-0.034
AAGGAAGA	-0.00011
AGGGTTCG	-0.0648
CATTTTAA	0.252
AGTGGAGC	0.32
CAAGCCTC	-0.0336
CATGCCAC	-0.109
GAGGAACC	0.318
AGAACCAC	0.035
GGTATCTA	0.292
CACCAGAA	0.15
GCAAACTA	0.0887
TAAAGAAA	0.162
AACGCAGC	0.0364

Sequence	PBM E-score
GAAGCCAC	0.417
CAGCCATA	0.022
CAAAGGAC	-0.127
AGGCTGGA	-0.133
GACCTAGC	-0.152
AAGTTCAA	0.0288
CCCGTTAG	0.0113
CCGGAGAA	-0.189
CTCGGTAA	-0.22
GGACTCCA	0.345
ACTTGACT	-0.0523
CACCCGGA	0.136
ACCGGATG	0.349
GGAGTACC	-0.0959
GAAGTCAC	0.00882
CTGGGTGC	0.244
ACTCAATA	0.156
ATAGGATG	0.333
CGGCATCA	0.223
CAGCACCC	0.277
CCAGCGTA	-0.178
CGCCATAG	-0.14
GGGCGCCC	0.459
GCCTCCAC	-0.0325
AAAGAGAA	0.022

Sequence	PBM E-score
GAGTCCTA	0.0444
CCGAGTCA	-0.25
TCCCACGA	0.244
CACCACTC	0.134
TCGTCTAA	0.112
AGGGATCC	0.286
GGCCCCCA	0.231
CGCGCCTA	0.258
AGGTTCCA	0.327
CGAAGCCG	0.285
ATTACTGC	-0.0604
GGCGCCCC	0.308
ATGCATCC	-0.00178
CCCAAATC	0.238
ATACGTAC	-0.00136
ACATCCCA	0.0139
CAACTTCG	0.107
TGATTCCA	0.0933
ACTGGAAG	0.463
GCAGTGGA	0.11
AACTGCCT	-0.0496
CCGGCGCC	0.317
CTCATTCC	0.0687
GCACCCAC	0.397
AGGCACTA	-0.113

Sequence	PBM E-score
AAAGCTAC	-0.0941
CCAAGCCG	-0.0556
GGACTGGA	-0.0243
TACAGGTA	0.0633
GCCACTGA	0.237
CCGCTTCA	-0.0817
ATCGTCCA	0.0357
AACCCAGG	0.056
CCTGTAGA	0.283
AAATTGGT	0.226
TCCAAACA	0.135
AGAAGAAT	0.119
GGCAAACA	-0.14
CAGGGTGC	0.234
AGCACCAG	0.156
CGGTTCCA	0.189
CTAGCATA	0.017
GGGAGCCC	0.226
CAAGCCGA	-0.038
AATACTGA	0.0152
AGCTTCCC	0.378
ACCCAGGT	0.0419
AGCATCCG	0.372
GGACGTCC	0.291
ACGCGCCC	0.352

Sequence	PBM E-score
AAAGCGCG	-0.0766
CGTCTCCA	0.284
CACAGCTA	-0.0538
GGAGTAAC	-0.116
GCAACCAA	0.302
GAAAACCA	0.084
CCATTTTA	0.23
AACGCGGT	-0.107
AGGGTGCG	0.0402
GATACCAC	0.329
CTGGAATC	0.407
GCTGCCTA	0.305
CGTCGGTA	-0.15
AATGCCGA	-0.178
GATACGCA	0.247
AGGAAGTG	0.213
CGCAGCCG	0.0939
AAGGCGGT	0.00689
AGGGTTCA	-0.118
CTGGCAGC	0.386
CAGTCTAC	-0.0756
ATTGCTAC	0.11
GGCCTGCA	-0.237
ACGTCAGA	-0.0561
AGCTTCCA	0.458

Sequence	PBM E-score
GGGCACCA	0.364
TCCTAGAA	0.174
AGAACTGG	0.262
ATGGCTTA	0.0216
GACACCTA	0.0961
AGCACACC	-0.188
CAAGAGAA	0.0254
ATCGAGCG	-0.167
CCCCTCAC	-0.0282
AGGCTGCG	0.138
CCCACCAG	0.0742
CGGAAGCC	0.451
CCATGGGC	0.0107
AAGGAATA	-0.159
CGCACCTA	0.0792
AACATCCC	-0.109
AGACGCAG	0.0695
AAGAAATT	0.0237
TATTCCAA	0.224
